# Screens (PubChem)
# RE007 growth inh = less growth of the S. pombe RE007 Vpr strain | S. pombe RE007 Vpr strain, BacTiter-Glo ATP luminescence, 24 h | Potency, µM (doses to about 92.2 µM), for the others: at the top dose activity change, negative = less growth, usual class: inhibitors | actives 0.21% (n = 360,000); active = well fitted falling curve with a large enough effect; inconclusive = small, poorly fitted or top-dose-only effect; inactive = no such curve, though single readings can be large or run the other way; also: % is scaled to controls: 0 for no effect and ±100 for the full control effect; nearly all actives have a fitted effect of over 50% in size
#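 Fission yeast RE007 carrying one integrated HIV-1 vpr copy, seeded at OD 0.01 in PMG+AL medium with 23 nL pinned compound. Grown 24 h at 30 degrees; viability read by BacTiter-Glo luminescence after 5 min.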
# Sm TGR block = S. mansoni TGR enzyme inhibition; Potency, µM (series often up to 114 µM), without a hit: top-dose activity change, negative = inhibition, usual class: inhibitors; Q962Y6; purified TGR, DTNB reduction, TNB absorbance 405 nm; actives 3% (n = 360,000); also: % is scaled to controls: 0 for no effect and ±100 for the full control effect; nearly all actives have a fitted effect of over 60% in size
#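 Kinetic colorimetric format: TGR-catalysed, NADPH-driven DTNB reduction monitored via TNB absorbance. Enzyme dispensed at 20 nM; compound exposure 15 min at room temperature before reaction start.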
# NS1 function inh = blocks influenza NS1 protein function; Potency, µM (doses to about 46.1 µM), for inactives: at the highest dose activity, positive = more growth; actives 0.4% (n = 270,000); AID 2326; calls by dose curve; also: actives are rising curves; nearly all actives have a fitted effect of over 50% in size
#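 A cell-based growth assay was used: compounds that relieve NS1-induced slow growth of budding yeast raise OD600. Assay medium was yeast nitrogen base with ammonium sulphate and -URA supplement, pH 6.0, with 2% galactose.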
# LmPK inhibitor = LmPK (Leishmania mexicana) enzyme inhibition. purified LmPK, Kinase-Glo ATP luminescence, 1 h. Potency, µM (top dose mostly 57.5 µM), for inactives: at the highest dose activity change, negative = inhibition, usual class: inhibitors. actives 0.37% (n = 290,000). Q27686; also: % is scaled to controls: 0 for no effect and ±100 for the full control effect
# Target sequence (Q27686 whole entry, looked up): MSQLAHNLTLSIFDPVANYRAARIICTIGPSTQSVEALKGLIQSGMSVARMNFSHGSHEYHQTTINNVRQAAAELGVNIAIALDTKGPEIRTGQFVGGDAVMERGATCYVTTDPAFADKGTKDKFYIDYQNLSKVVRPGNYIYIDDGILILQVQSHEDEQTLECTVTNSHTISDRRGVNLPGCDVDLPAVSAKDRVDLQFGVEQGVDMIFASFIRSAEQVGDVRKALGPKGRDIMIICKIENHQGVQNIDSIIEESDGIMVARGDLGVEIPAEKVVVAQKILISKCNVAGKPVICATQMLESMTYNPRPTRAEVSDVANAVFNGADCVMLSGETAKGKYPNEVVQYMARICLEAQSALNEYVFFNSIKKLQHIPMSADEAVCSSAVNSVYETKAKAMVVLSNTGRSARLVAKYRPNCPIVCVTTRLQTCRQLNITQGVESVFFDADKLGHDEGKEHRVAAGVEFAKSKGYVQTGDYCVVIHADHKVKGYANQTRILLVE
#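 Screened at intermediate enzyme activity to detect both inhibitors and activators: LmPK at 0.1 nM, with a 0.5 nM enzyme column as activation reference. PEP 0.5 mM, ADP 0.1 mM; ATP detected by luminescence after 1 h.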
# TbPYK inhibitor = blocks Trypanosoma brucei pyruvate kinase | Q57TT1 | TbPYK enzyme, Kinase-Glo Plus ATP luminescence, 45 min | Potency, µM (highest dose often 76.8 µM), for the others: top-dose activity, negative = inhibition, most hits filed as inhibitors | actives 0.12% (n = 410,000) | AID 624173; also: % is scaled to controls: 0 for no effect and ±100 for the full control effect; nearly all actives have a fitted effect of over 50% in size
#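 Assay buffer: 50 mM TEA pH 7.2, 100 mM KCl, 10 mM MgCl2, 0.05% BSA, 0.01% Tween-20. Pyruvate kinase from T. brucei plus substrate met compound, then ADP (130 uM final). Luminescence was read post 45 min RT.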
# SARS PLP yeast = inhibitors of SARS-CoV papain-like protease in yeast. actives 0.19% (n = 330,000). Potency, µM (doses to about 32.9 µM), without a hit: at the highest dose activity, positive = growth rescue, usual class: activators. AID 485353. S. cerevisiae expressing SARS-CoV PLpro, growth rescue; calls by dose curve; also: 0% is about no effect; nearly all actives have a fitted effect of over 55% in size
# Numbers without * were called inactive; ? = inconclusive; . = no result given; [ ] = another dose, or the depositor's remark. The list is not random: actives were taken first. Their share in the collection is about 3.3%. Unless noted, calls follow the shape of the dose curve; as a rule, active = well fitted curve in the direction sought with a large enough effect; inconclusive = small, poorly fitted or top-dose-only effect, or another doubt; inactive = no such curve, though single readings can be large; an effect the other way counts as inactive or inconclusive. Potency is read from the fitted curve at half-maximal effect.
SMILES,RE007 growth inh,Sm TGR block,NS1 function inh,LmPK inhibitor,TbPYK inhibitor,SARS PLP yeast
CCOC(=O)c1c(C)[nH]c(CCC(=O)Nc2c(C)cccc2CC)c1C,.,-4%,.,.,-5%,.
COc1ccc(NS(=O)(=O)c2ccc3oc(=O)c4[nH]c(=O)c(=O)n(C)c4c3c2)cc1,4%,50µM*,-5%,6%,2%,-1%
CN(CC(=O)Nc1ccncc1)S(=O)(=O)c1ccc(Br)cc1,-6%,-8%,3%,3%,-3%,7%
Cc1ccccc1OCC(=O)N(Cc1ccc(C(C)C)cc1)C1CCS(=O)(=O)C1 (stereo unspecified),.,-1%,.,.,1%,.
COc1ccc(N(C(=O)c2cnccn2)C(C(=O)NCc2ccccc2)c2ccc(O)cc2)cc1 (stereo unspecified),-13%,28µM*,3%,-5%,2%,-1%
O=C(O)CSc1nnc2c(n1)[nH]c1ccccc12,36%,2%,.,28µM*,6%,-4%
COc1ccc(OCC(=O)Nc2ccccc2C(=O)OCc2cc(=O)n3nc(C)sc3n2)cc1,.,5%,.,.,4%,.
Cc1[nH]c2c(C)cccc2c1CC(=O)O,8%,-33%,.,1%,-2%,5%
O=C1NC(=S)S/C1=C\C=C\c1ccc([N+](=O)[O-])o1,40µM*,2.2µM*,-105%,-13%,-19%,-22%
CC1(C)CC(=O)C(N=Nc2ccc(C(F)(F)F)cc2[N+](=O)[O-])=C(O)C1,-11%,4µM*,-4%,4%,1%,-4%
O=C(O)CSCCc1ccccc1,.,.,0%,.,.,.
CCC(=O)N1c2ccccc2CC1C(=O)NCc1cc(Br)ccc1OC (stereo unspecified),.,6%,.,.,-1%,.
CN(Cc1ccco1)Cc1ccc(O)c2ncccc12,.,0.71µM*,.,.,-1%,0%
CC1(C)Cc2c(C#N)c(NCC3CCCO3)nc(-c3ccco3)c2CO1 (stereo unspecified),-5%,4.5µM*,-3%[9.22 µM],-3%,?,-8%
O=C(CN1C(=O)COc2ccc(S(=O)(=O)Nc3ccccc3)cc21)Nc1cccc(Cl)c1,.,-2%,.,.,-5%,.
O=C(COC(=O)CCOc1ccccc1)NCc1ccco1,16%,35µM*,-6%,-1%,-3%,-1%
CCOC(=O)c1nnc2c(-c3ccc(Cl)cc3)c(C)nn2c1C,.,0%,.,.,-13%,.
CCOc1cccc(C(=O)N(Cc2ccc(C)o2)C2CCS(=O)(=O)C2)c1 (stereo unspecified),.,-1%,.,.,-3%,.
NCCSC[C@H](N)C(=O)O,.,.,-3%,.,.,.
COc1cccc(C(=O)OCC(=O)NCCCc2ccccc2)c1,1%,79µM*,-40%,3%,6%,-2%
CCn1c(SCC(=O)c2ccc(C)cc2)nnc1-c1ccoc1C,12%,?,-13%,-5%,-9%,-11%
c1ccc(N2CCN(c3nc4ccccc4n4cnnc34)CC2)cc1,2%,4%,-4%,2%,5%,3%
CC1Oc2cc3c(-c4c(O)cc(O)c5c(O)c6c(cc45)OC(C)C(C)C6=O)c(O)cc(O)c3c(O)c2C(=O)C1C (stereo unspecified),-16%,32µM*,18%,-6%,-4%,2%
CCOC(=O)C1C(=O)C(C(=O)OCC)C(c2cccnc2)NC1c1cccnc1 (stereo unspecified),-10%,25µM*,-10%,2%,-13%,-1%
Cc1ccc(C(c2c(O)nc3n(c2=O)CCS3)c2c(O)nc3n(c2=O)CCS3)cc1,4%,2.8µM*,24%,7%,-10%,25%
COc1ccccc1-n1c(-c2ccc(NS(C)(=O)=O)cc2)n[nH]c1=S,0%,0%,4%,7.9µM*,?,4%
COc1ccc(CNC(=O)CCc2c(C)c3cc4c(C)c(C)oc4cc3oc2=O)cc1OC,.,1%,.,.,1%,.
O=C1N[C@H](Cc2ccccc2)CO1,-2%,3%,.,.,3%,-1%
CCN(CC)c1cc2c(cc1F)c(=O)c(S(=O)(=O)c1ccc(OC)cc1)cn2Cc1ccccc1,.,-4%,.,.,2%,.
O=C(Nc1ccc(F)cc1)c1nc(S(=O)(=O)Cc2ccccc2)ncc1Cl,2%,6.3µM*,-106%,-1%,-6%,-9%
